Assay outcomes: PubChem BioAssay, National Center for Advancing Translational Sciences (NCATS)
KB-V1 cytotox: KB-V1 MDR subline cytotoxicity. KB-V1 MDR cells viability, CellTiter-Glo, 72 h. Potency, µM (series often up to 46.1 µM), most hits filed as cytotoxic. hit rate 3.4% among 400,000; further: nearly all actives have a fitted effect of over 60% in size
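Following 72 h at 37 degrees C with compound, KB-V1 cell viability was read by CellTiter-Glo luminescence, medium being phenol-red-free DMEM plus 10% FBS; concentration-response parameters came from normalized, curve-fitted qHTS data.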
KB-3-1 cytotox: kills parental KB-3-1 adenocarcinoma cells; KB-3-1 viability, CellTiter-Glo ATP luminescence, 72 h; AID 1347075; hit rate 1.4% among 400,000; Potency, µM (series often up to 46.1 µM), usual class: cytotoxic; further: nearly all actives have a fitted effect of over 60% in size
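KB-3-1 cells, DMEM (no phenol red) + 10% FBS; compound by pin transfer, 72 h, 37 °C. Readout: CellTiter-Glo luminescence after 10 min. Data normalized, curve-fitted.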
MCF10A rerep: inducers of DNA re-replication in MCF 10A breast cells. MCF 10A DNA re-replication, Hoechst nuclear intensity, 48 h. Potency, µM (highest dose often 46.1 µM), hits mostly activators. hit rate 2.9% among 350,000. AID 624296; further: nearly all actives have a fitted effect of over 50% in size
SW480 rereplic: DNA re-replication induction in SW480 cells. SW480 DNA re-replication, Hoechst DNA content imaging, 48 h. Potency, µM (highest dose often 46.1 µM), usual class: activators. hit rate 1.8% among 340,000. AID 624297; further: nearly all actives have a fitted effect of over 55% in size
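First, 250 cells per well were seeded. Next, compound or vehicle (23 nL) was pinned in, plates sat 48 hr at 37 C. Finally Hoechst was added for 40 min before fluorescence scanning.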
PINK1 modulator: PINK1 expression modulation; PINK1 immunofluorescence, high-content cytometry, 24 h; Potency, µM (titrated, usually from 76.6 µM), most hits filed as activators; AID 624263; hit rate 0.2% among 410,000; active means well fitted activation curve with a large enough effect; inconclusive means small, poorly fitted or top-dose-only effect; cell line not stated here; further: nearly all actives have a fitted effect of over 65% in size
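Cells are seeded, rested 12 hours, then given compound at five concentrations or DMSO for 24 hours. After fixation, blocking and antibody staining, PINK1 amount and mitochondrial localization are scored; CCCP serves as control.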
A number is an active result; [ ] = dose if it differs, or a comment. In the library only some 6.7% were active in any assay of this set; here they are far more common. Unless noted, the call rests on the fitted dose curve; in most records, active means well fitted curve in the direction sought with a large enough effect; inconclusive means small, poorly fitted or top-dose-only effect, or another doubt; inactive means no such curve, though single readings can be large; an effect the other way counts as inactive or inconclusive.

`O=C(c1nc(-c2ccc(Cl)cc2)n2c1CCCCC2)N1CCN(c2ccccc2F)CC1` gave KB-V1 cytotox inactive, KB-3-1 cytotox inconclusive and PINK1 modulator inactive.
Screening Cc1csc(NC(=O)Cc2nn(C)c(=O)c3ccccc23)n1 returned KB-V1 cytotox 16µM, KB-3-1 cytotox inconclusive, MCF10A rerep inactive, SW480 rereplic inactive and PINK1 modulator inactive.
Screening C(=C\c1ccco1)/C1=NN(c2ccccc2)C(c2ccco2)C1 (configuration not stated) returned KB-V1 cytotox inconclusive, KB-3-1 cytotox inactive, MCF10A rerep 2.1µM, SW480 rereplic 2.3µM and PINK1 modulator inconclusive.
For COCCn1c(C(C)C)nc2sc3ccccc3c(=O)c2c1=O the results were KB-V1 cytotox 16µM, KB-3-1 cytotox inactive, MCF10A rerep inconclusive, SW480 rereplic inactive and PINK1 modulator inactive.
For COC(=O)C1=CN(Cc2ccc(OC)cc2)C=C(C(=O)OC)C1c1cc(OC)c(OC)c(OC)c1 the results were KB-V1 cytotox inactive, KB-3-1 cytotox inactive, MCF10A rerep inconclusive, SW480 rereplic inactive and PINK1 modulator inactive.
Screening CN(CC1COc2ccccc2O1)C(=S)Nc1ccccc1F (configuration not stated) returned KB-V1 cytotox inactive, KB-3-1 cytotox inactive, MCF10A rerep inactive, SW480 rereplic inactive and PINK1 modulator inactive.
`O=C(Cc1ccc(OCCCCc2ccccc2)cc1)NO` gave KB-V1 cytotox inactive, KB-3-1 cytotox inactive and PINK1 modulator inactive.
CC1CCCC(C)N1CC(O)COC1CCC(C(C)(C)C)CC1 (configuration not stated) was read as KB-V1 cytotox inactive, KB-3-1 cytotox inactive, MCF10A rerep inconclusive, SW480 rereplic inconclusive and PINK1 modulator inactive.
C[C@@H](NS(=O)(=O)c1cc(Cl)ccc1F)[C@H](O)c1ccccc1 was read as KB-V1 cytotox inactive, KB-3-1 cytotox inactive, MCF10A rerep inactive, SW480 rereplic inactive and PINK1 modulator inactive.
Screening COc1ccc(/C=C/C(=O)c2cc(F)ccc2OC(=O)c2ccc(OC)c(OC)c2)cc1OC returned KB-V1 cytotox inactive, KB-3-1 cytotox inactive, MCF10A rerep inconclusive, SW480 rereplic inactive and PINK1 modulator inactive.
CCCCC(O)(c1ccc(OC)cc1)C(CN1CCOCC1)c1ccccc1 (configuration not stated) was read as KB-V1 cytotox inconclusive, KB-3-1 cytotox inactive, MCF10A rerep inactive, SW480 rereplic inactive and PINK1 modulator inactive.
COC(=O)c1cc(-c2c(C)oc3cc(OC)ccc3c2=O)c(C)o1 was read as KB-V1 cytotox 18µM, KB-3-1 cytotox inactive, MCF10A rerep inactive, SW480 rereplic inactive and PINK1 modulator inactive.
Screening C=CCN(CC=C)Cc1c(O)ccc2c(=O)c(-c3ccccc3)coc12 returned KB-V1 cytotox inactive, KB-3-1 cytotox inactive, MCF10A rerep 20.6µM, SW480 rereplic inconclusive and PINK1 modulator inactive.
Screening O=C(NCc1cccnc1)c1cc(C2CCCCN2S(=O)(=O)c2ccc(F)cc2F)on1 (configuration not stated) returned KB-V1 cytotox inactive, KB-3-1 cytotox inactive and PINK1 modulator inactive.
Screening Cc1[nH]n(-c2ccccc2)c(=O)c1C(=O)c1ccc(Cl)cc1 returned KB-V1 cytotox 10µM, KB-3-1 cytotox inconclusive, MCF10A rerep inactive, SW480 rereplic inactive and PINK1 modulator inactive.
`COC(CNC(=O)C1CCN(C(=O)c2cc3oc(C)cc3n2Cc2c(F)cccc2Cl)CC1)OC` gave KB-V1 cytotox 8.2µM, KB-3-1 cytotox inconclusive, MCF10A rerep inactive, SW480 rereplic inactive and PINK1 modulator inactive.
COc1cc(NC(=O)Nc2nnc(N3CCCCCC3)s2)cc(OC)c1 was read as KB-V1 cytotox inactive, KB-3-1 cytotox inactive and PINK1 modulator inactive.
`O=C1C(NS(=O)(=O)c2cccs2)=C(N2CCN(Cc3ccccc3)CC2)C(=O)c2ccccc21` gave KB-V1 cytotox 23µM, KB-3-1 cytotox inactive, MCF10A rerep inactive, SW480 rereplic inactive and PINK1 modulator inactive.
CCOC(=O)N1CCN(CCC(=O)Nc2ccc(Br)c(C)c2)CC1 was read as KB-V1 cytotox 18.4µM, KB-3-1 cytotox inconclusive, MCF10A rerep inactive, SW480 rereplic inactive and PINK1 modulator inactive.
For COc1ccc(CCNC(=O)C2CCN(C(=O)c3ccc(F)cc3)CC2)cc1 the results were KB-V1 cytotox inactive, KB-3-1 cytotox inactive, MCF10A rerep 0.65µM, SW480 rereplic inconclusive and PINK1 modulator inactive.
Screening Cc1ccc(C(O)c2ncc(-c3ccccc3)[nH]2)c(C)c1 (configuration not stated) returned KB-V1 cytotox inactive, KB-3-1 cytotox inactive and PINK1 modulator inactive.
`CCN(CC)S(=O)(=O)c1ccc(NCCCn2ccnc2)c([N+](=O)[O-])c1` gave KB-V1 cytotox inconclusive, KB-3-1 cytotox inconclusive, MCF10A rerep inactive, SW480 rereplic inactive and PINK1 modulator inactive.
`COc1cccc(/C=N/NC(=S)Nc2cccc(S(=O)(=O)N(C)C)c2)c1` gave KB-V1 cytotox inactive, KB-3-1 cytotox inactive, MCF10A rerep inactive, SW480 rereplic inactive and PINK1 modulator inactive.
For COc1cccc(C2CC(=O)Nc3cc(OC)c(OC)cc32)c1 (configuration not stated) the results were KB-V1 cytotox inactive, KB-3-1 cytotox inactive, MCF10A rerep inactive, SW480 rereplic inconclusive and PINK1 modulator inactive.
CC1(C(=O)NC2CCCC2)CCC(=O)N1CCOc1ccccc1 (configuration not stated) was read as KB-V1 cytotox inactive, KB-3-1 cytotox inactive and PINK1 modulator inactive.
For CC(C)NC(=O)N1CCC2(CC1)CCN(C(=O)c1cc(C(F)(F)F)cc(C(F)(F)F)c1)CC2 the results were PINK1 modulator inactive.
Screening CCOc1ccc(S(=O)(=O)N2CCN(c3ccccc3F)CC2)c2cccnc12 returned KB-V1 cytotox inconclusive, KB-3-1 cytotox inactive, MCF10A rerep inactive, SW480 rereplic 16.4µM and PINK1 modulator inactive.
Screening COc1ccccc1C(=O)N1CCC(C(=O)c2ccc(F)cc2)CC1 returned KB-V1 cytotox 9.2µM, KB-3-1 cytotox inactive, MCF10A rerep inactive, SW480 rereplic inactive and PINK1 modulator inactive.
`COc1ccccc1C(=O)NC1(C(F)(F)F)NC(=O)N(CCc2ccccc2)C1=O` (configuration not stated) gave KB-V1 cytotox inconclusive, KB-3-1 cytotox inactive and PINK1 modulator inactive.
`O=C(c1cccnc1)C1CCCN(Cc2ccc3c(c2)CN(C(=O)c2cn4ccccc4n2)CCO3)C1` (configuration not stated) gave PINK1 modulator inactive.
For C/C(=N\NC(=O)c1ccccc1NC(=O)c1ccc(Cl)cc1)c1ccncc1 the results were KB-V1 cytotox 1.3µM, KB-3-1 cytotox 1.5µM, MCF10A rerep inactive, SW480 rereplic inactive and PINK1 modulator inactive.
`CCCCCn1cnc2sc(CC)cc2c1=O` gave KB-V1 cytotox 14.6µM, KB-3-1 cytotox inactive, MCF10A rerep inactive, SW480 rereplic inactive and PINK1 modulator inactive.
`O=C(NC(NC(=S)Nc1c(Cl)cccc1Cl)C(Cl)(Cl)Cl)c1cccc([N+](=O)[O-])c1` (configuration not stated) gave KB-V1 cytotox inconclusive, KB-3-1 cytotox inconclusive, MCF10A rerep 6.51µM, SW480 rereplic inconclusive and PINK1 modulator 28.2µM.
